# According to PubChem BioAssay (Tox21):
# Where “and” joins values, the source holds several entries; their conditions need not be identical. Equal entries are not always repeated. Records with an inconclusive call do not appear. Unmarked numbers belong to inactive results. Calls of active or inactive are those of the source. Calls come from the whole dose curve; as a rule, active = well fitted curve in the direction sought with a large enough effect in the repeat runs; inconclusive = weak or mixed curves; inactive = no such curve, though single readings can be large; an effect the other way counts as inactive or inconclusive.
# Experiment: qHTS assay to identify small molecule agonists of the RXR signaling pathway - cell viability counter screen (AID 1159529); note: nearly all actives have a fitted effect of over 50% in size; note: potency is the fitted concentration of half-maximal effect;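 for activity change, negative = cytotoxicity: HEK 293T cells carrying an RXR-alpha UAS beta-lactamase reporter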
# Conditions: RXR-alpha-bla HEK293T viability, CellTiter-Glo, 16 h; series mostly up to 76.8 µM; activity change, negative = cytotoxicity: at the top concentration
# Summary of the method: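 Counter screen: CellTiter-Glo luminescence. Cells: RXR-alpha-UAS-bla HEK 293T. Medium: 2% charcoal-stripped FBS. Treatment: 16 h, 37 C. Reagent incubation: 30 min, RT.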
# % is set by controls: 0 for no effect and ±100 for the full control effect.
SMILES,"activity change, negative = cytotoxicity",Potency
CCc1ccccc1C,0.924%,
BrC(Br)Br,4.95%,
CCCN(CCC)CCc1c[nH]c2ccccc12,-16.5%,
Cc1c(Cl)c(=O)oc2cc(OP(=O)(OCCCl)OCCCl)ccc12,-7.91% [at 35.3 µM],
COS(=O)(=O)c1ccc(C)cc1,-5.2%,
CC(C)CC(C)(c1ccc(O)cc1)c1ccc(O)cc1,,55.1 µM (active) and 49 µM (active)
CC(=O)OC1(c2ccccc2)CCN(CCc2ccccc2)CC1,-7.41%,
CCN,-0.886%,
O=C1NCN(c2ccccc2)C12CCN(CC1COc3ccccc3O1)CC2 (centres undefined),,6.74 µM (active)
Nc1c(Oc2ccccc2)cc(O)c2c1C(=O)c1ccccc1C2=O,-11.9% [at 35.3 µM],
CCOC(=O)C1(c2ccccc2)CCN(CCC(C#N)(c2ccccc2)c2ccccc2)CC1,-3.75% [at 35.3 µM],
Clc1ccc(C(Cl)(Cl)Cl)c(Cl)c1,,19.6 µM (active)
CC(=O)Nc1ccc2c(c1)Cc1ccccc1-2,8.65%,
OC(c1ccc(Cl)cc1)(c1ccc(Cl)cc1)C(Cl)(Cl)Cl,10.5%,
COC(=O)N(C(=O)N1CO[C@@]2(C(=O)OC)Cc3cc(Cl)ccc3C2=N1)c1ccc(OC(F)(F)F)cc1,-8.19%,
O=c1[nH]c2ccccc2n1CCCN1CCC(n2c(=O)[nH]c3cc(Cl)ccc32)CC1,,16.9 µM (active)
CCCN(CC)CC1COC2(CCC(C(C)(C)C)CC2)O1 (centres undefined),-9.77%,
CCOP(=O)(NC(C)C)Oc1ccc(SC)c(C)c1 (centres undefined),-11.3%,
CCOC(=O)CC(=O)CCl,6.13%,

SMILES,"activity change, negative = cytotoxicity",Potency
CCOc1cc(C(C)(C)C)ccc1C1COC(c2c(F)cccc2F)=N1 (centres undefined),,14.9 µM (active)
N#C/C=C/C#N,-6.39%,
O=c1c(C2CC(c3ccc(-c4ccc(Br)cc4)cc3)Cc3ccccc32)c(O)sc2ccccc12 (centres undefined),-9.96% [at 35.3 µM],
N#CCCSCCC#N,-1.94%,
CS(=O)(=O)c1ccc(C(=O)C2C(=O)CCCC2=O)c([N+](=O)[O-])c1,-5.65%,
Clc1ccc(CSC(Cn2ccnc2)c2ccc(Cl)cc2Cl)cc1 (centres undefined),,26.8 µM (active)
CCOCn1c(-c2ccc(Cl)cc2)c(C#N)c(Br)c1C(F)(F)F,,19.5 µM (active)
C[C@]12CC[C@H]3[C@@H](CCC4=CC(=O)CC[C@@]43C)[C@@H]1CC[C@@H]2O,-20.1%,
N#CC(Cl)Cl,-11.3%,
CCOCCOC(C)=O,-0.704%,
ClC1=C(Cl)C2(Cl)C3C(Cl)C=CC3C1(Cl)C2(Cl)Cl (centres undefined),,34.7 µM (active)
CC(C)[C@H](C(=O)OC(C#N)c1cccc(Oc2ccccc2)c1)c1ccc(OC(F)F)cc1 (some centres undefined),-0.742%,
O=[N+]([O-])c1cc([N+](=O)[O-])c2ccccc2c1,-16.1%,
Oc1c(Cl)c(Cl)cc(Cl)c1Cl,,7.55 µM (active)
Cc1ccc(OP(=O)(Oc2ccccc2)Oc2ccccc2)cc1,-28.4%,
CC(C)CCCCCOC(=O)c1ccccc1C(=O)OCCCCCC(C)C,-5.84%,
c1ccc2cc3c(cc2c1)-c1cccc2cccc-3c12,-9.2%,
CCCCCCCCCCCCCN1CC(C)OC(C)C1 (centres undefined),-7.6%,

# Experiment: qHTS assay to identify small molecule antagonists of the retinoid acid receptor (RAR) signaling pathway - cell viability counter screen (AID 1159551); note: nearly all actives have a fitted effect of over 35% in size
# Conditions: C3RL4 cells viability, ATP luminescence (CellTiter-Glo), 6 h; series mostly up to 92.4 µM; activity change, negative = cytotoxicity: at the top concentration
# Summary of the method: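 ATP-based viability, C3RL4 cells, 6 h at 37 C with 1 uM final retinol co-added after compound; luminescence read 30 min post CellTiter-Glo, RT.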
SMILES,"activity change, negative = cytotoxicity",Potency
CCc1ccccc1C,-0.698%,
BrC(Br)Br,0.694%,
CCCN(CCC)CCc1c[nH]c2ccccc12,-0.545%,
Cc1c(Cl)c(=O)oc2cc(OP(=O)(OCCCl)OCCCl)ccc12,-0.615% [at 42.5 µM],
COS(=O)(=O)c1ccc(C)cc1,-1.38%,
CC(C)CC(C)(c1ccc(O)cc1)c1ccc(O)cc1,-1.65%,
CC(=O)OC1(c2ccccc2)CCN(CCc2ccccc2)CC1,-8.14%,
CCN,3.29%,
O=C1NCN(c2ccccc2)C12CCN(CC1COc3ccccc3O1)CC2 (centres undefined),-2.8% [at 42.5 µM],
Nc1c(Oc2ccccc2)cc(O)c2c1C(=O)c1ccccc1C2=O,-10.4% [at 42.5 µM],
CCOC(=O)C1(c2ccccc2)CCN(CCC(C#N)(c2ccccc2)c2ccccc2)CC1,-0.931% [at 42.5 µM],
Clc1ccc(C(Cl)(Cl)Cl)c(Cl)c1,0.215%,
CC(=O)Nc1ccc2c(c1)Cc1ccccc1-2,0.287%,
OC(c1ccc(Cl)cc1)(c1ccc(Cl)cc1)C(Cl)(Cl)Cl,-1.74%,
COC(=O)N(C(=O)N1CO[C@@]2(C(=O)OC)Cc3cc(Cl)ccc3C2=N1)c1ccc(OC(F)(F)F)cc1,-0.034%,
O=c1[nH]c2ccccc2n1CCCN1CCC(n2c(=O)[nH]c3cc(Cl)ccc32)CC1,1.4% [at 42.5 µM],
CCCN(CC)CC1COC2(CCC(C(C)(C)C)CC2)O1 (centres undefined),0.743%,
CCOP(=O)(NC(C)C)Oc1ccc(SC)c(C)c1 (centres undefined),-1.03%,
CCOC(=O)CC(=O)CCl,0.379%,

SMILES,"activity change, negative = cytotoxicity",Potency
CCOc1cc(C(C)(C)C)ccc1C1COC(c2c(F)cccc2F)=N1 (centres undefined),-1.9% [at 42.5 µM],
N#C/C=C/C#N,4.89%,
O=c1c(C2CC(c3ccc(-c4ccc(Br)cc4)cc3)Cc3ccccc32)c(O)sc2ccccc12 (centres undefined),-6.98% [at 42.5 µM],
N#CCCSCCC#N,4.62%,
CS(=O)(=O)c1ccc(C(=O)C2C(=O)CCCC2=O)c([N+](=O)[O-])c1,-0.549%,
Clc1ccc(CSC(Cn2ccnc2)c2ccc(Cl)cc2Cl)cc1 (centres undefined),-9.83% [at 42.5 µM],
CCOCn1c(-c2ccc(Cl)cc2)c(C#N)c(Br)c1C(F)(F)F,-9.7%,
C[C@]12CC[C@H]3[C@@H](CCC4=CC(=O)CC[C@@]43C)[C@@H]1CC[C@@H]2O,3%,
N#CC(Cl)Cl,1.25%,
CCOCCOC(C)=O,-0.286%,
ClC1=C(Cl)C2(Cl)C3C(Cl)C=CC3C1(Cl)C2(Cl)Cl (centres undefined),,inactive
CC(C)[C@H](C(=O)OC(C#N)c1cccc(Oc2ccccc2)c1)c1ccc(OC(F)F)cc1 (some centres undefined),-2.14%,
O=[N+]([O-])c1cc([N+](=O)[O-])c2ccccc2c1,-0.972%,
Oc1c(Cl)c(Cl)cc(Cl)c1Cl,-0.529%,
Cc1ccc(OP(=O)(Oc2ccccc2)Oc2ccccc2)cc1,-0.0468%,
CC(C)CCCCCOC(=O)c1ccccc1C(=O)OCCCCCC(C)C,-0.702%,
c1ccc2cc3c(cc2c1)-c1cccc2cccc-3c12,-2.09%,
CCCCCCCCCCCCCN1CC(C)OC(C)C1 (centres undefined),2.86%,
